Screens: PubChem, Center for Chemical Genomics, University of Michigan
This is one part of a sample in which hits are shown more often than they occur.
Dicer inh: human Dicer pre-microRNA cleavage inhibition; actives 6% (n = 47,000); cat-ELCCA pre-miR-21 Dicer processing, chemiluminescence; active compounds read high; z-score at 25 µM; AID 1347074; Q9UPY3; in the data active = z-score above about 3, passing the limit was not always enough;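 note: plate controls were vehicle for no effect and no enzyme for full effect; higher signal means more uncleaved substrate so more Dicer inhibition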
Target sequence (Q9UPY3 whole entry, looked up): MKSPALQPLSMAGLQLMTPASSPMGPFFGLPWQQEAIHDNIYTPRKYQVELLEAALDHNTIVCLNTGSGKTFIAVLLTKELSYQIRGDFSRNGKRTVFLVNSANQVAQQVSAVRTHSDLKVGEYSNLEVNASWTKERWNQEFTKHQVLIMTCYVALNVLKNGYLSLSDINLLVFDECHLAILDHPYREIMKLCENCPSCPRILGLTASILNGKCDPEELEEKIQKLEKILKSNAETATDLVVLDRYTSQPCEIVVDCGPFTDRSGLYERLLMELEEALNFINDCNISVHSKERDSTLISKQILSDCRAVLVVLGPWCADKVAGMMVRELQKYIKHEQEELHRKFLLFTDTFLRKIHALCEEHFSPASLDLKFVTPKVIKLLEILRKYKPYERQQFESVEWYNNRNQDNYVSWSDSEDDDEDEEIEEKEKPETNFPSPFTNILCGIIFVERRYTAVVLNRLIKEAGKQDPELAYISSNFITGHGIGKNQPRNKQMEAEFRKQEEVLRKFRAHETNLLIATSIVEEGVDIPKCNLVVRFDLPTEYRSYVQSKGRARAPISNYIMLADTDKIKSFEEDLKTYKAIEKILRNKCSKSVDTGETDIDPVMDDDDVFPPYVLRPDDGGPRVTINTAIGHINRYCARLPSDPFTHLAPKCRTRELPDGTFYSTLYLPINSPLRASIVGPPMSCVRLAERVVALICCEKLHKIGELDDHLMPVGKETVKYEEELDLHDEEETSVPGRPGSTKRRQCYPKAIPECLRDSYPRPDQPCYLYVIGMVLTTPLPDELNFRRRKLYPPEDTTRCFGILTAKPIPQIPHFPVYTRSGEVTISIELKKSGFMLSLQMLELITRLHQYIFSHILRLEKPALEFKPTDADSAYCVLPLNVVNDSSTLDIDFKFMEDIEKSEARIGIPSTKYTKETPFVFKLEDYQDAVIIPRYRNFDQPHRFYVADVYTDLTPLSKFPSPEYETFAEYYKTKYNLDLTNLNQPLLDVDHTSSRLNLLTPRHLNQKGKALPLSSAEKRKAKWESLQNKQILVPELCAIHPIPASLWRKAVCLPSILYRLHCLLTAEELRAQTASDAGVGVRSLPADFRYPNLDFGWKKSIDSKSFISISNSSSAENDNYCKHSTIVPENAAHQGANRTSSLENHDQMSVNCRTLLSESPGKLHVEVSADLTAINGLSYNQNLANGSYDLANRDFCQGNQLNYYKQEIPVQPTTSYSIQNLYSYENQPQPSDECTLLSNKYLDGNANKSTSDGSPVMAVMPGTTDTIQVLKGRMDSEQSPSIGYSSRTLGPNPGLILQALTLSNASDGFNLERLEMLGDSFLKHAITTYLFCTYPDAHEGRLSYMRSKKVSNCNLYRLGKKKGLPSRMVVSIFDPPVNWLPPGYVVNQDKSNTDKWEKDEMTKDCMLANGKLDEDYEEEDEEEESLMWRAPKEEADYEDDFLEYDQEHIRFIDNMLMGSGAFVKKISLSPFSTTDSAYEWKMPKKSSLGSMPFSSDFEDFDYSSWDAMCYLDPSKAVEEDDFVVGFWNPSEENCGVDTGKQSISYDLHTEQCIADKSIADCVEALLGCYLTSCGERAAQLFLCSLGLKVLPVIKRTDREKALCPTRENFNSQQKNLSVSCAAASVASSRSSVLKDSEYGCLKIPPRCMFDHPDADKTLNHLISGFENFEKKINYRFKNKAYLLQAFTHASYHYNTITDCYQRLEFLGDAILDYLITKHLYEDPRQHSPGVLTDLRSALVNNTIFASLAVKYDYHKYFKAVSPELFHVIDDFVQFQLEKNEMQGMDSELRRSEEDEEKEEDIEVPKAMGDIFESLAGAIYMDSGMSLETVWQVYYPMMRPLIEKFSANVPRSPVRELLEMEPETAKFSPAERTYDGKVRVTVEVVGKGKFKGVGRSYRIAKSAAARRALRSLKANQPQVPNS
* marks the source's active call; other numbers are inactive results.

SMILES	Dicer inh
COCCCn1c(-c2ccc(Cl)cc2)cc(-c2cccs2)c1-c1ccccc1	3.3*
CC(C)c1ccc(C2C(C(=O)c3cccs3)=C(O)C(=O)N2CCN2CCOCC2)cc1 (stereo not drawn)	-0.41
O=C(Cn1cc(C(F)(F)F)ccc1=O)c1ccc(Cl)cc1Cl	0.67
CC1CC2(C)C(O)CCC2C2CCc3cc(O)ccc3C12 (stereo not drawn)	1.2
Cc1cc(N2C(=O)CC3(CCCC3)CC2=O)ccc1Br	3.2*
CCCCC#Cc1ccc(C(=O)N/N=C/c2ccccc2)o1	-1.8
COC(=O)/C(C#N)=C/c1ccc(C(F)(F)F)cc1	7.7
CC1Cc2ccccc2N1C(=O)c1cnn2c(C(F)F)cc(-c3ccccc3)nc12 (stereo not drawn)	-2.3
CC1(C)Cc2ccccc2C2=C(C(=O)N3CCCC3)C(=O)C(=O)N21	-1.3
CC1=Nn2c(nc3sc(-c4ccccc4)cc3c2=O)SC1	-1.3
O=C(O)c1ccc(N2C(=O)C3CC=CCC3C2=O)cc1Cl (stereo not drawn)	1.5
CC(C)NC(=O)N1CCc2sccc2C1c1ccc(Cl)cc1 (stereo not drawn)	0.99
Oc1ccccc1C=Nc1n[nH]c2ccccc12	3.5*
CCOC(=O)n1c(=S)oc2ccccc21	1.6
Cc1ccc(C)c(C(=O)CC2(O)C(=O)Nc3ccccc32)c1 (stereo not drawn)	1.6
CCCc1nnc(NC(CC)OC(=O)c2cc(C)nc3ccccc23)s1 (stereo not drawn)	3.1*
Cc1ccc(OCC(O)CN2C(=O)NC(C)(C)C2=O)cc1 (stereo not drawn)	1.3
COc1ccc(/C=C2/C(=O)Nc3ccccc32)cc1OC	0.59
CCn1nc(C)cc1-c1n[nH]c(=S)n1CCCOC	0.1
O=C(/C=C/c1cccs1)NC(=S)Nc1ccc(S(=O)(=O)Nc2cc(F)ccc2F)cc1	0.56
O=C1CC(c2ccccc2)CC(=O)N1c1ccccc1	-4
COc1ccccc1C1Nc2cccc3cccc(c23)N1	2.2
CC(=O)c1cnn(-c2ccccn2)c1C	-0.84
C=CCn1c2ccccc2c2nnc(SCC(=O)Nc3ncc([N+](=O)[O-])s3)nc21	0.77
CC1(C)CC(=O)C2=C(C1)Nc1ccccc1NC2c1ccccc1Cl (stereo not drawn)	0.69
SMILES	Dicer inh
COc1nc2c(c(-c3ccccc3)c1C#N)Cc1ccccc1-2	-0.91
CCOc1cc(C2c3c(oc4ccc(C)cc4c3=O)C(=O)N2Cc2ccc(C)cc2)ccc1O (stereo not drawn)	0.54
CC(C)C1Oc2ccc(Cl)cc2C2CC(c3ccccc3O)=NN21 (stereo not drawn)	-0.15
Cc1ccc2oc(-c3ccc(N)cc3)nc2c1	2.9
CCOC(CN(C(=O)c1ccc(C)cc1)c1ccc(F)cc1)OCC	4.6*
Cc1ccc(CNCCN2CCOCC2)s1	-1.3
Clc1ccc(COc2ccncc2)c(Cl)c1	0.99
CCN1C(=O)C(O)(CC(=O)c2c(C)cc(C)cc2C)c2ccccc21 (stereo not drawn)	3.5*
CCOC(=O)c1nnn(-c2nonc2N)c1-c1cccs1	-0.05
Cc1ccc(C)n1-c1ccc(-n2c(C)ccc2C)cc1	-0.06
COCCOC(=O)C1=C(C)NC2=C(C(=O)CCC2)C1c1coc2ccccc2c1=O (stereo not drawn)	4.8
Cc1nc2ccccn2c1C(=O)NNS(=O)(=O)c1sc2ccc(Cl)cc2c1C	-0.07
Cc1ccnc(NC(c2ccccc2C)c2ccc3cccnc3c2O)c1 (stereo not drawn)	2.1
Cc1ccc(S(=O)(=O)NC(=O)Nc2cc(C)on2)cc1	-0.09
CC(=O)n1nc(C)c(Sc2nnnn2-c2ccccc2)c1C	-1.2
Cc1ncc(-c2nnnn2-c2ccccc2)c(-c2cccc(Cl)c2)n1	0
COc1ccc2cc(-c3ccno3)ccc2c1	-1.3
COc1cccc(-c2ccnc3[nH]n(-c4nc(C)cc(C)n4)c(=O)c23)c1	1.2
CCOC(=O)C1(C)C=C(Nc2ccc(OCC)cc2)C(=O)N1c1ccc(OCC)cc1 (stereo not drawn)	3.2*
O=C(Oc1ccc([N+](=O)[O-])cc1)N1CCCN(c2nc3ccc(Cl)cc3s2)CC1	-1.3
CN(C)/C=C/C(=O)c1ccc(C#Cc2ccccc2)s1	0.28
CN1CCc2c(sc3c2C(=O)NC(/C=C/c2ccc4c(c2)OCO4)N3)C1 (stereo not drawn)	0.14
COc1ccc(CNCC2(O)CCOC(C)(C)C2)cc1 (stereo not drawn)	3.6*
O=C(Nc1cc(F)ccc1F)Nc1cc(C(F)(F)F)ccc1N1CCOCC1	1.2
Cc1ccc2nc3sc(C(=O)O)cc3cc2c1	0.3
SMILES	Dicer inh
S=c1[nH]nc2nc(-c3ccccc3)c(-c3ccccc3)nn12	-0.34
O=C1OC2(O)C3C4C=CC(C4)C3C(=O)N2c2ccccc21 (stereo not drawn)	4.9*
O=C1C2C3c4ccccc4C(c4ccccc43)C2C(=O)N1c1ccc(Cl)c(Cl)c1 (stereo not drawn)	1.1
O=C(O)COCC(=O)NC1Cc2ccccc2C1	-2.1
CN(C)S(=O)(=O)c1ccc(/C(O)=C2\C(=O)C(=O)N(CCN3CCOCC3)C2c2ccccc2)cc1 (stereo not drawn)	0.79
CCCCC(CC)C(=O)Nc1nc2ccc(S(C)(=O)=O)cc2s1 (stereo not drawn)	4.8*
C/C(=N\OCc1cccc(C(=O)O)c1)c1ccc(Cl)c(Cl)c1	2.1
COc1cc(C2C(C(=O)OC(C)C)=C(C)NC3=C2C(=O)CC(c2ccccc2)C3)cc(Cl)c1O (stereo not drawn)	1.3
COCCN1C(=O)C(=O)/C(=C(/O)c2ccccc2)C1c1ccc(F)cc1 (stereo not drawn)	-0.15
CCC/C(C)=N/Nc1nc2c(c(=O)n(Cc3ccccc3Cl)c(=O)n2C)n1C	1.9
CCCCC1(CO)C(=O)N(c2ccccc2)N(c2ccccc2)C1=O	6.1*
COc1cccc(C2CC(=O)Nc3nc(N)[nH]c(=O)c32)c1 (stereo not drawn)	-0.75
CC(C)(C)c1cc2nc(C(F)(F)F)cc(N3CCNCC3)n2n1	0.27
OCCSc1nc2ccccc2n1CCOc1ccccc1	3.9*
CCOC(=O)CSc1nc2ccccc2c(=O)n1CC1CCCCC1	-0.3
O=[N+]([O-])c1cccnc1Oc1ccc(-c2ccc(Oc3ncccc3[N+](=O)[O-])cc2)cc1	-0.89
CC(=O)NOC(=O)c1c(-c2c(Cl)cccc2Cl)noc1C	0.86
COc1ccc(Br)cc1C1C2=C(Nc3c1c(=O)[nH]c(=O)n3C)c1ccccc1C2=O (stereo not drawn)	-1.1
O=S(=O)(Cc1ccccc1)C1CCCCC1O (stereo not drawn)	3.1*
O=C(CC1(O)C(=O)Nc2ccccc21)c1ccc2ccccc2c1 (stereo not drawn)	4.4*
COc1ccc(C2Nc3ccc4ccccc4c3C3=C2C(=O)CC(C)(C)C3)cc1 (stereo not drawn)	2.4
Cc1ccc(C)n1-c1ccc(C2(O)CCSc3ccccc32)cc1 (stereo not drawn)	2.4
CCCOCCOC(=O)C1=C(C)NC2=C(C(=O)CC(C)(C)C2)C1c1ccsc1 (stereo not drawn)	5.1*
O=C(Cn1cc(C(=O)c2ccco2)c2ccccc21)NCc1cccs1	-1.1
Cc1nnc(N2C(=O)C(O)=C(C(=O)c3cccs3)C2c2ccc(F)cc2)s1 (stereo not drawn)	3.8*
N#C/C(=C\N1CCCC1)S(=O)(=O)c1ccc(Cl)cc1	1.6
CCSCCOC(=O)C1=C(C)NC2=C(C(=O)CCC2)C1c1ccc(F)cc1 (stereo not drawn)	6.4*
CC(C)(C)c1ccc(-c2nnc(NC(=O)C(Cl)(Cl)Cl)s2)cc1	-0.32
